Laboratory results taken from PubChem BioAssay AID1008 (NMMLSC, 2008).
About 240 (0.13%) of roughly 190,000 compounds were called active. For the sample, actives were picked, then their nearest neighbours and some compounds at random. A number with no mark means an inactive call. No stated cut-off is given here; in the data, active means inhibition above about 40%.

Molecular target: Bcl-2-related protein A1 (Homo sapiens) (UniProt Q16548)
Test: inhibitors of Bim binding to Bfl-1, primary screen, biochemical, multiplexed, bead-based flow cytometry (AID 1008);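 further: 0% = wells without compound plus tracer and 100% = blocker peptide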
Details: Bim-Bfl-1 binding inhibition, at 10 µM, stronger effect = higher value

Chain of Bcl-2-related protein A1 (Homo sapiens) (Q16548 whole entry, looked up): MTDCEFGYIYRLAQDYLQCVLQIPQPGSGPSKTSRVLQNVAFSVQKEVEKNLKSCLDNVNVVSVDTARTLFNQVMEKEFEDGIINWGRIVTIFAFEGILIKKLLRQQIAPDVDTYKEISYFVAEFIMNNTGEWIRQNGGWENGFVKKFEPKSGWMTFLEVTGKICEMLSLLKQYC

First: CCOC(=O)c1cnc2[nH]c3ccccc3n2c1=O
Second: CCOC(=O)c1ccccc1NC(=O)CSc1nc2ccccc2c(=O)[nH]1
The inhibition of the first is lower: -8% for the first, -3% for the second.

`O=[N+]([O-])c1cccc(-c2nnc3c4ccccc4c4ccccc4n23)c1` and `Cc1nn(-c2ccccc2)c(NC(=O)c2cccs2)c(-c2ccc(Cl)cc2)c1=O` are the same in inhibition: -7% for the first, -7% for the second.

First: CC(=O)c1ccc(N2CCN(C(=O)c3ccc4nc[nH]c4c3)CC2)cc1
Second: O=C(/C=C/c1ccc(Cl)cc1)N1CCN(c2ccccc2[N+](=O)[O-])CC1
The inhibition of the first is lower: 0% for the first, 2% for the second.

First: CN(C(=O)CSc1nnc(Nc2ccccc2)s1)C1CCS(=O)(=O)C1 (stereo not drawn)
Second: O=C(O)CSc1nccc2ccccc12
The inhibition of the first is lower: -5% for the first, 5% for the second.

Compared with `CC1(C)C2CCC1(C)C(OC(=O)c1ccc(O)cc1)C2` (stereo not drawn), `CO/N=C/CC(=O)c1ccc(OC)cc1` is lower in inhibition: 2% for the first, -2% for the second.

Going from `COc1ccc(CC(=O)NCc2nnc(SCC(=O)Nc3ncc(C)s3)n2C)cc1` to `CCn1c(CNC(=O)c2ccco2)nnc1SCC(=O)Nc1cccc(F)c1`, the inhibition rises from -5% to -1%.

First: COc1ccc(CN2CCNC(=O)C2CC(=O)N(C)Cc2ccccn2)cc1OC (stereo not drawn)
Second: COC(=O)COc1ccc(C2NC(=O)NC(C)=C2C(=O)NCc2ccccc2)cc1OC (stereo not drawn)
The inhibition of the first is higher: -2% for the first, -9% for the second.

Compared with `O=C(O)CC(Cc1ccccc1)C(=O)Nc1ccc([N+](=O)[O-])cc1` (stereo not drawn), `O=C(CCC(=O)Nc1ccccc1)N/N=C/c1ccccc1F` is higher in inhibition: -14% for the first, -4% for the second.

Compared with `Cc1cc(Cl)ccc1NC(=S)N1CCC(C(N)=O)(N2CCCCC2)CC1`, `Cc1ccc(C2CCN(C(=S)Nc3cccc(Cl)c3)C2)cc1` (stereo not drawn) is lower in inhibition: 0% for the first, -4% for the second.

First: C=CCOCCN(C)C1=NS(=O)(=O)c2ccccc21
Second: C=CCc1ccccc1OCC(=O)N/N=C/c1ccccc1OCC
The inhibition of the first is lower: -4% for the first, -1% for the second.

Going from `CCC(C)(C)NC(=O)CN(C(=O)C(=O)Nc1ccc2c(c1)OCCO2)C(C)(C)CC` to `Cc1cc(Cl)c(S(=O)(=O)Nc2ccc3c(c2)OCCO3)cc1OCC(N)=O`, the inhibition falls from 3% to -2%.

Compared with `O=S(=O)(c1ccc(-c2ccccc2)cc1)N1CCCC1`, `Cc1cc(C(=O)NNC(=O)c2cccc(S(=O)(=O)N3CCOCC3)c2)c2ccccc2n1` is higher in inhibition: -7% for the first, -6% for the second.

First: CN(c1ccc2nc3ccccc3c(=O)n2n1)C1CCCCC1
Second: Cn1cc(CN2CCC(C(O)CCc3ccccc3)CC2)c(-c2ccccc2F)n1 (stereo not drawn)
The inhibition of the first is higher: -3% for the first, -5% for the second.

`CCOC(=O)Cc1csc(NC(=O)COc2ccc3c(C)cc(=O)oc3c2)n1` and `Cc1ccc(-c2csc(NC(=O)Cn3[nH]c(=O)c4ccccc4c3=O)n2)cc1` are the same in inhibition: -4% for the first, -4% for the second.

Compared with `COc1ccc(-c2ccc(CCC(=O)O)n2-c2ccc(O)cc2)cc1`, `COc1ccc(N2C(=O)C(CC(=O)Nc3ccc(F)cc3)N(CCc3cccs3)C2=O)cc1` (stereo not drawn) is lower in inhibition: 5% for the first, -3% for the second.

Compared with `Cc1cc(Cl)c(S(=O)(=O)NCCC(=O)O)cc1OCC(N)=O`, `CCOC(=O)/C(C#N)=C/c1cn(CCC(=O)O)nc1-c1ccc(Br)cc1` is higher in inhibition: -15% for the first, -9% for the second.

Going from `CN(C)S(=O)(=O)N1CCN(c2ccc([N+](=O)[O-])cc2)CC1` to `Cc1cc([N+](=O)[O-])ccc1NC1CCCC1`, the inhibition falls from 0% to -7%.

Going from `Cc1ccc(CC(=O)Nc2ccc(OC(F)F)c(Cl)c2)cc1C` to `CCc1cccc(CC)c1NC(=S)NCc1ccc2[nH]c(C)cc2c1`, the inhibition rises from -6% to -2%.

First: COc1cccc(C(O)Cc2nc3ccccc3n2C)c1OC (stereo not drawn)
Second: CC(C)n1c(O)c(N=Nc2ccccn2)c2ccccc21
The inhibition of the first is lower: -3% for the first, -1% for the second.

Going from `CC(=O)Nc1ccc(NC(=O)COc2ccc(S(=O)(=O)NC(C)c3ccccc3)cc2)cc1` (stereo not drawn) to `COc1ccc(S(=O)(=O)Nc2ccc(O)c(Sc3nc4ccccc4s3)c2)cc1`, the inhibition rises from -5% to 9%.

First: Cc1oc2c(c1C(=O)N1CCOCC1)C(=O)c1ccccc1C2=O
Second: CCO[C@H]1OC(C(=O)N2CCOCC2)=C[C@@H](c2ccc3c(c2)OCO3)[C@@H]1CCCO
The inhibition of the first is higher: -1% for the first, -4% for the second.

Going from `Cc1ccnc(NC(=O)c2ccco2)n1` to `CC(/C=N/NC(=O)c1ccncc1)=C\c1ccco1`, the inhibition rises from -3% to -1%.

First: C/C(=N\NC(=O)COc1c(C)cccc1C)c1cccs1
Second: Cc1[nH]c2ccccc2c1SCC(=O)Nc1nccs1
The inhibition of the first is lower: -7% for the first, -5% for the second.

First: Cc1ccc(NC(=O)c2ccn(C(=O)Nc3ccccc3)n2)c(C)c1
Second: Cc1ccccc1NC(=O)CN1C(=O)N/C(=C\c2cccn2-c2cccc(C(=O)O)c2)C1=O
The inhibition of the first is higher: -2% for the first, -3% for the second.

`CC1(C)CC(=O)c2ccc(O)cc2O1` and `CC1Cc2ccccc2N1C1=CC(=O)CC(C)(C)C1` (stereo not drawn) are the same in inhibition: -4% for the first, -4% for the second.

First: CCCOC(=O)c1c(NC(=O)c2cnn3c2NC(c2ccccc2)CC3C(F)(F)F)sc2c1CCCC2 (stereo not drawn)
Second: CCO[C@H]1OC(C(=O)N2CCCCCCC2)=C[C@@H](c2ccc(C(F)(F)F)cc2)[C@@H]1CCCO
The inhibition of the first is lower: -18% for the first, -7% for the second.

Going from `O=C(O)c1cccc(S(=O)(=O)Nc2ccc(O)cc2Sc2nc3ccccc3s2)c1` to `CC(/C=N/NC(=O)c1cc(-c2ccc3ccccc3c2)n[nH]1)=C\c1ccco1`, the inhibition rises from 7% to 8%.

First: COc1ccc(N(C)S(=O)(=O)c2cccc3nsnc23)cc1
Second: CCC(O)C1CCN(Cc2cn(-c3ccc(OC)cc3)nc2-c2cccc(F)c2)CC1 (stereo not drawn)
The inhibition of the first is higher: -6% for the first, -8% for the second.

First: C=CCn1c2ccccc2c2nnc(SCc3[nH]c(=O)[nH]c3C(=O)CCCCC(=O)OCC)nc21
Second: COc1cc(OC)c(C(=O)OCC(=O)N2CC(=O)Nc3ccccc32)cc1OC
The inhibition of the first is higher: 16% for the first, -1% for the second.

Going from `Cc1nonc1C1CCCN1Cc1nc(-c2ccc(F)cc2F)oc1C` (stereo not drawn) to `CCOC(=O)C1(CC2CCCCO2)CCN(Cc2nc(-c3cccs3)oc2C)CC1` (stereo not drawn), the inhibition falls from -4% to -5%.

First: Cc1n[nH]c(=O)n1-c1ccc(C(C)C)cc1
Second: CCC(=O)c1ccc(OCC(O)Cn2nc(C)c(C(C)=O)c2C)cc1 (stereo not drawn)
The inhibition of the first is lower: -5% for the first, 0% for the second.

First: C/C(CC(=O)Nc1cccc(F)c1)=N\NC(=O)C(=O)NC1CCCCC1
Second: CNC(=S)N1CCC(NC(=O)C(Cc2ccc(F)cc2)NC(C)=O)CC1 (stereo not drawn)
The inhibition of the first is higher: 0% for the first, -2% for the second.

First: CN(C(=O)c1c(Cl)cnn1C)C12CC3CC(CC(C3)C1)C2
Second: CCN(CC)S(=O)(=O)c1ccc(Cl)c(C(=O)NC(C)C(c2cccs2)N2CCCC2)c1 (stereo not drawn)
The inhibition of the first is higher: 21% for the first, -5% for the second.

`CCN(CCn1cccn1)Cc1nc(-c2ccc(C(=O)OC)cc2)no1` and `CCN(CC)CCCNC(=O)c1ccc2c(=O)n(Cc3ccc4c(c3)OCO4)c(=S)[nH]c2c1` are the same in inhibition: -5% for the first, -5% for the second.

Going from `COc1cc(NC(=S)NCCSc2ccc(C)cc2)cc(OC)c1` to `COc1cc(OC)cc(-c2nnc(N(C)C(=O)c3ccncc3)s2)c1`, the inhibition falls from -1% to -10%.

First: C=CCNc1nc(Nc2ccc(Cl)cc2)nc(OC)n1
Second: Nc1nc(CC(=O)CSc2ccc(Cl)cc2)nc(Nc2ccc(F)cc2)n1
The inhibition of the first is higher: -6% for the first, -12% for the second.

First: Cc1cccc(NC(=S)NCCN(C2CCCCC2)C2CCCC2)c1
Second: OCCC1CN(Cc2ccc3nsnc3c2)CCN1C1CCCC1 (stereo not drawn)
The inhibition of the first is higher: -2% for the first, -8% for the second.

Compared with `Cc1cccc2cc(CN(C(=O)c3cccs3)c3ccccc3)c(=O)[nH]c12`, `CC(OC(=O)c1ccccc1OCc1ccc(Cl)cc1)C(N)=O` (stereo not drawn) is higher in inhibition: -5% for the first, -4% for the second.

Compared with `N=c1c2c3c(sc2ncn1N)CCCC3`, `CCc1ccc(C2C(C#N)=C(N)N(N(C)C)C3=C2C(=O)CCC3)s1` (stereo not drawn) is higher in inhibition: -7% for the first, 0% for the second.

First: CCOC(=O)c1sc(-c2cccc([N+](=O)[O-])c2)cc1N
Second: Cc1c(NC(=O)/C=C/C(=O)O)cccc1[N+](=O)[O-]
The inhibition of the first is higher: -1% for the first, -15% for the second.

Going from `Cc1ccc(/C=N/NC(=O)Cn2ccc(C(F)(F)F)n2)o1` to `Cc1ccc(/C=N/NC(=O)CNC(=O)COc2ccccc2)o1`, the inhibition falls from -3% to -12%.

First: CC(=O)C1=C(C)NC2=C(C(=O)CC(C)(C)C2)C1C (stereo not drawn)
Second: C=CCOC(=O)C1=C(C)N=C2SCCC(=O)N2C1/C=C/c1ccccc1OC (stereo not drawn)
The inhibition of the first is higher: -2% for the first, -9% for the second.

Compared with `OC1CCCN(c2ncnc3c2nnn3Cc2c(F)cccc2Cl)C1` (stereo not drawn), `CSCc1cc(N2CCOCC2)nc(SCc2ccc(Cl)cc2Cl)n1` is lower in inhibition: 4% for the first, -15% for the second.

Going from `CCc1nnc(NC(=O)/C=C/c2ccc(C)o2)s1` to `O=C(/C=C/c1ccc(Cl)cc1)Nc1ccc(Br)cn1`, the inhibition falls from -1% to -6%.

Compared with `Clc1ccc(CSc2nnc(/C=C/c3ccccc3)o2)c(Cl)c1`, `COC(=O)c1cc2c(ccn2C)n1C` is higher in inhibition: -12% for the first, -5% for the second.

For `O=c1[nH]c2ccccc2n2c(-c3ccccc3)nnc12`, the inhibition was 54% (active).
`Cc1cc(Cl)c(S(=O)(=O)NCC2CCCO2)cc1OCC(N)=O` (stereo not drawn) was tested, and the inhibition was 48% (active).
For `C=CS(=O)c1sc(Cl)c(N2CCOCC2)c1[N+](=O)[O-]` (stereo not drawn), the inhibition was 57% (active).
For `O=[N+]([O-])c1c(NCCO)cc(Sc2nc3ccccc3s2)c2nonc12`, the inhibition was 56% (active).
For `CCOc1ccccc1/C=N/NC(=O)CNC(=O)COc1ccccc1`, the inhibition was 54% (active).
For `Cc1ccc(/C=C/C(=O)Nc2ccc([N+](=O)[O-])c(NC(=O)/C=C/c3ccc(C)o3)c2)o1`, the inhibition was 40% (active).
For `CSCc1cc(N(C)C)nc(SCc2ccc(Cl)cc2Cl)n1`, the inhibition was 52% (active).
In the case of `C/C(=C\c1ccco1)C1Nc2cccc3cccc(c23)N1`, the inhibition is reported as 45% (active).
